Records with an inconclusive call do not appear. A number with no mark means an inactive call. Active and inactive are the calls of the source. Unless noted, the call rests on the fitted dose curve.
On the % scale 0 is the no-effect control and ±100 the full control effect.

The nature of the first assay: cAMP Responsive Elements (CRE) small molecule agonists, cell-based qHTS assay (AID 1963590). The conditions noted are these: CRE-bla HEK293T, beta-lactamase FRET ratio, 3 h; series mostly up to 92.4 µM; activation: at the top concentration. In short, it runs like this:
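HEK 293T cells stably bearing CRE-bla were plated at 2,000 cells per well and rested 18 h. Compounds, positive controls or DMSO were added for 3 h at 37 C. LiveBLAzer B/G substrate was then loaded for 2 h at room temperature.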
Background: Quantitative high-throughput screening tests each substance at several concentrations.
For `c1cnc2cc3c(cc2n1)C1CNCC3C1`, the “activation” value was -1.18% [at 42.5 µM].

As to `OCc1c2ccccc2cc2ccccc12`, the “activation” value is 3.83%.

Take `CCCc1ccccc1`: the “activation” value was 0.526%.

For the molecule `CC(=O)CC(C)=O`, the “activation” value was -0.484%.

Regarding `C=CC(=O)OCCCCCC`, the “activation” value was 0.0264%.

`CC(C)(C)C(=O)OCOP(=O)(COCCn1cnc2c(N)ncnc21)OCOC(=O)C(C)(C)C`: the “activation” value was 7.21% [at 42.5 µM].

For `Nc1cc(S(=O)(=O)O)cc2cc(S(=O)(=O)O)cc(O)c12`, the “activation” value is -1.76%.

As for `N=C(N=C(N)N)N1CCOCC1`, the “activation” value was -0.152% [at 42.5 µM].

As to `Oc1c(Cl)ccc(Cl)c1Cl`, the Potency result was “inactive”.

With `CC1=CC[C@@]23C[C@@H]1C(C)(C)[C@@H]2CC[C@H]3C`, the “activation” value is -1.64%.

Take `O=C(O)c1cccc(C(F)(F)F)c1`: the “activation” value is -3.64%.

Take `CC(O)Cn1cnc2c1c(=O)n(C)c(=O)n2C` (centres undefined): the “activation” value was -1.29% [at 42.5 µM].

Take `CN(C)CCOC(c1ccc(Cl)cc1)c1ccccn1` (centres undefined): the “activation” value was 0.665% [at 42.5 µM].

Turning to `CC1(C)C(O)C(C)(C)C1O` (centres undefined), the “activation” value was 0.246%.

As to `CC(C)(c1ccc(O)cc1)c1ccc(O)cc1`, the Potency result was “inactive”.

With `C=CCCCCCCCC`, the “activation” value is 0.211%.

In the case of `O=C(O)[C@@H]1[C@H]2C[C@H]3c4[nH]c5ccccc5c4CCN3C[C@@H]2CC[C@@H]1O`, the “activation” value is 0.0469% [at 42.5 µM].

`C=CC(C)CCC=C(C)C` (centres undefined): the “activation” value is -0.289%.

For `O=C(O)C(=O)Nc1cccc(-c2nn[nH]n2)c1`, the “activation” value is 1.04% [at 42.5 µM].

With `CN(C)N=Nc1ccccc1`, the “activation” value was 0.811%.

As for `OCCOc1ccc(OCCO)cc1`, the “activation” value is 0.313%.

For `C=CCS(=O)(=O)O`, the “activation” value is -0.323%.

As to `CCCCSCCCC`, the “activation” value was 0.439%.

Turning to `CCNc1nc(N)nc(Cl)n1`, the “activation” value was 0.042%.

With `Cc1ccc(N)cc1[N+](=O)[O-]`, the “activation” value is -0.068%.

As for `CC(C[N+](C)(C)C)OC(N)=O` (centres undefined), the “activation” value is 3.75% [at 42.5 µM].

On to `COc1cc(C(=O)N2CCOCC2)cc(OC)c1OC`, for which the “activation” value is -0.872% [at 42.5 µM].

The nature of another assay: cAMP Responsive Elements (CRE) small molecule antagonists, cell-based qHTS assay (AID 1963591; active means well fitted inhibition curve with a large enough effect in the signal ratio in the repeat runs, not every such curve was filed as active; the % refers to the signal ratio). The conditions noted are these: CRE-bla HEK293T, beta-lactamase FRET ratio; series mostly up to 92.4 µM; activity change, negative = inhibition: at the top concentration. The method in brief: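 First, CRE-bla HEK293T cells settled 18 h at 37 C. Next, compound and 0.25 uM final NKH477 were applied for 3 h. Last, LiveBLAzer B/G substrate was loaded for 2 h at room temperature.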
For `c1cnc2cc3c(cc2n1)C1CNCC3C1`, the “activity change, negative = inhibition” value was 0.996% [at 42.4 µM].

With `CCCc1ccccc1`, the “activity change, negative = inhibition” value is 5.86%.

Regarding `CC(=O)CC(C)=O`, the “activity change, negative = inhibition” value was -5.75%.

Take `C=CC(=O)OCCCCCC`: the “activity change, negative = inhibition” value was -2.96%.

For `CC(C)(C)C(=O)OCOP(=O)(COCCn1cnc2c(N)ncnc21)OCOC(=O)C(C)(C)C`, the “activity change, negative = inhibition” value was 21% [at 42.4 µM].

With `Oc1ccc(C(c2ccc(O)cc2)C(Cl)(Cl)Cl)cc1`, the “activity change, negative = inhibition” value was -17.4%.

For the molecule `Nc1cc(S(=O)(=O)O)cc2cc(S(=O)(=O)O)cc(O)c12`, the “activity change, negative = inhibition” value is -13.8%.

As to `Oc1c(Cl)ccc(Cl)c1Cl`, the Potency result is “inactive”.

For the molecule `CC1=CC[C@@]23C[C@@H]1C(C)(C)[C@@H]2CC[C@H]3C`, the “activity change, negative = inhibition” value was 0.296%.

As for `CC(O)Cn1cnc2c1c(=O)n(C)c(=O)n2C` (centres undefined), the “activity change, negative = inhibition” value was 0.158% [at 42.4 µM].

`CN(C)CCOC(c1ccc(Cl)cc1)c1ccccn1` (centres undefined): the “activity change, negative = inhibition” value was -3.43% [at 42.4 µM].

On to `O=C(O)c1cc(-c2ccccc2)nc2ccccc12`, for which the “activity change, negative = inhibition” value is 1.5% [at 42.4 µM].

For the molecule `CC1(C)C(O)C(C)(C)C1O` (centres undefined), the “activity change, negative = inhibition” value was 0.659%.

For `Cc1ccc(N(C)C)cc1`, the Potency result is “inactive”.

As to `C/C=C/C(=O)CCCC`, the “activity change, negative = inhibition” value was -9.07%.

With `CC(C)(c1ccc(O)cc1)c1ccc(O)cc1`, the “activity change, negative = inhibition” value was -22.5%.

Regarding `C=CCCCCCCCC`, the “activity change, negative = inhibition” value was -0.766%.

On to `CC(C)=O`, for which the “activity change, negative = inhibition” value is -4.83%.

With `O=C(O)[C@@H]1[C@H]2C[C@H]3c4[nH]c5ccccc5c4CCN3C[C@@H]2CC[C@@H]1O`, the “activity change, negative = inhibition” value is -10.6% [at 42.4 µM].

For `C=CC(C)CCC=C(C)C` (centres undefined), the “activity change, negative = inhibition” value is 0.671%.

Turning to `O=C(O)C(=O)Nc1cccc(-c2nn[nH]n2)c1`, the “activity change, negative = inhibition” value was 5.25% [at 42.4 µM].

`CN(C)N=Nc1ccccc1`: the “activity change, negative = inhibition” value is -7.25%.

For the molecule `OCCOc1ccc(OCCO)cc1`, the “activity change, negative = inhibition” value is -7.03%.

In the case of `CCCCSCCCC`, the “activity change, negative = inhibition” value was -10.4%.

For `CCNc1nc(N)nc(Cl)n1`, the “activity change, negative = inhibition” value is 6.66%.

For the molecule `Cc1ccc(N)cc1[N+](=O)[O-]`, the “activity change, negative = inhibition” value is -0.0458%.

As for `CC(C[N+](C)(C)C)OC(N)=O` (centres undefined), the “activity change, negative = inhibition” value was -7.15% [at 42.4 µM].
